# Hits are enriched below; roughly 7.6% of the tested compounds scored in any of these assays.
# NS3h inh CB: hepatitis C NS3 helicase inhibition, primary screen | AID 687043 | inhibition, % at 100 µM | hit rate 1.6% among 16,000 | NS3h Cy5-dT15 DNA binding, fluorescence polarization;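 active = inhibition above the average over every tested compound plus 3 SD, cut at about 40% in these data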
# Cy5 interf NS3h: counter-screen for HCV NS3 helicase inhibitors: fluorescence interference; Cy5-dT15 DNA with NS3h; actives lie on both sides; signal over control mean, under 1 quenches; fluorescence interference ratio at 100 µM; hit rate 6% among 16,000;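 active = compound fluorescence over control fluorescence at most 0.8, a quencher, or at least a set upper limit, an enhancer; inactive = ratio between 0.8 and the set upper limit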
# An asterisk follows results filed as active.
SMILES,NS3h inh CB,Cy5 interf NS3h
C/C(=C\C(=O)NCC1(c2ccccc2)CCCC1)c1ccccc1,15.6,1.07
CCOC(=O)c1c(C)oc2ccc(OC(=O)c3cccc([N+](=O)[O-])c3)cc12,14.6,0.871
O=C1/C(=C/c2ccc(I)o2)SC(=S)N1c1ccccc1,13.3,0.688*
CC(Sc1nnc(-c2cccnc2)o1)C(=O)c1ccccc1 (configuration not stated),2.2,1.01
CC(C)(C)NC(=O)c1cc(-c2ccccc2)n(-c2ccccc2)n1,9.9,1.04
COC(=O)c1ccccc1NC(=O)c1ccc(CN2CCOCC2)cc1,7.7,1.03
Cc1ccccc1-c1nc(Cc2ccccc2Cl)no1,5.1,0.982
Cc1ccc(C(=O)/C=C(/N)C(F)(F)F)cc1,10.5,0.73*
O=C(NC(=S)Nc1cccc(Cl)c1)c1ccco1,-0.6,0.991
O=C(O/N=C(\c1ccncc1)c1ccc([N+](=O)[O-])cc1)c1ccccc1F,11.5,0.988
COc1ccc(C2C(=C(O)c3ccccc3)C(=O)C(=O)N2c2cccc([N+](=O)[O-])c2)c(OC)c1 (configuration not stated),6.7,1.03
O=C(Nc1cccc(Cl)c1)Nc1nnc(/C=C/c2ccccc2Cl)s1,-14.8,0.997
COCCNC(=O)c1ccc([N+](=O)[O-])cc1,4.0,0.721*
Cc1cc([N+](=O)[O-])ccc1-c1cc2ccccc2oc1=O,17.7,0.69*
CCOc1cc(C2C3=C(CC(C)(C)CC3=O)NC3=C2C(=O)c2ccccc23)ccc1O (configuration not stated),4.4,1.2*
CC1(C)CC(NC(=S)Nc2ccc(F)cc2)CC(C)(C)N1,5.4,1.05
O=C(/C=C/c1ccccc1)NCC1COc2ccccc2O1 (configuration not stated),14.6,1.03
COc1ccc(N(CC(=O)Nc2ccc(Br)cc2)S(=O)(=O)c2ccccc2)cc1Cl,-5.0,1.05
O=C(O)/C=C/C(=O)Nc1ccc(S(=O)(=O)N2CCCCCC2)cc1,9.9,0.775*
CCOC(=O)Cn1nc(C(F)(F)F)c(Cl)c1C,2.8,0.966
COc1cc(Br)c(C2C3=C(CC(C)(C)CC3=O)OC3=C2C(=O)CC(C)(C)C3)cc1OC,8.8,0.771*
Cc1cc(C)n2nc(-c3cccc(F)c3)cc2n1,7.2,0.934
COc1ccc(/C=C/C(=O)N2CCC(C)CC2)cc1Br,10.5,0.624*
COC(=O)c1ccc(-c2ccc(/C=C3/SC(=S)N(c4ccccc4)C3=O)o2)cc1,1.3,0.998
CC1=NN(C(=O)c2ccc([N+](=O)[O-])cc2)C(O)(c2ccc(Cl)cc2)C1 (configuration not stated),18.2,0.98
SMILES,NS3h inh CB,Cy5 interf NS3h
CC(=O)Nc1cc(-c2ccc(Cl)cc2)[nH]n1,6.8,0.669*
O=C1NC(=S)N(c2ccc(Cl)cc2)C(=O)C1=Cc1ccsc1,26.1,0.891
O=C(O)CCC(=O)Nc1sc2c(c1C(=O)Nc1ccccc1)CCCC2,7.0,1.06
CCCCCCN1C(=O)C(O)=C(C(C)=O)C1c1cccc([N+](=O)[O-])c1 (configuration not stated),-4.9,1.02
Cc1cc(C)cc(NC(=O)c2ccco2)c1,2.2,0.985
Cc1ccc(N2C(=O)CC(N3CCC(C)CC3)C2=O)cc1 (configuration not stated),10.0,1.23*
C=CCOc1ccc(/C=C2\SC(=S)N(c3cccc(C(F)(F)F)c3)C2=O)cc1OC,6.3,1.06
CCOC(=O)c1ccccc1NC(=O)c1cccc([N+](=O)[O-])c1C,-2.7,1.09
COC(=O)c1cc(Nc2nc3ccccc3nc2NS(=O)(=O)c2ccccc2)ccc1Cl,21.3,0.689*
N#Cc1c(-c2cc(Br)cs2)c2c(=O)[nH]c(=O)[nH]c2[nH]c1=O,4.5,1.21*
Cc1cc(=O)n2c([nH]c3ccccc32)c1C(=O)O,30.0,0.786*
COc1ccc(CCNC(=O)c2ccc(N(Cc3ccc(Cl)cc3)S(C)(=O)=O)cc2)cc1OC,7.7,0.753*
COc1ccc(/C=C/C(=O)NCC2CCCO2)cc1Br (configuration not stated),3.8,1.06
CSc1nc(-c2ccccc2)nc2[nH]ccc(=O)c12,10.5,0.694*
O=C(N1CCSCC1)C(F)(F)C(F)(F)C(F)(F)C(F)(F)F,12.0,0.795*
O=S(=O)(Oc1cccc2ccccc12)c1cc(Cl)ccc1Cl,11.9,1.02
COc1cc(OC)c([N+](=O)[O-])cc1/C=C(/C#N)C(=O)Nc1ccccc1,-0.7,1.08
O=C1NC(=S)N/C1=C\c1ccc(Oc2ccc([N+](=O)[O-])cn2)cc1,-0.7,0.982
Cc1ccc(C2CC(C(F)(F)F)n3nc(C(=O)Nc4ccc(F)cc4F)cc3N2)cc1 (configuration not stated),2.2,0.569*
COc1ccc(NC(=O)CSc2nc3ccc(N4C(=O)c5ccccc5C4=O)cc3s2)c([N+](=O)[O-])c1,14.1,0.733*
